For the assay, the target named is furin, P09958. Nature of the assay: furin cleavage Z-score vs untreated control; higher = more cleavage, active = 3.5 or more, inactive = 1 or less, 8 variable residues between constant flanks. In short, it runs like this:
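To give the cleavage Z-score, log read counts were set against furin-free reactions, lowess-adjusted and scaled by median absolute deviation. These counts came from PCR adapter-tagged, sequenced DNA released when purified furin cut 8-mer peptides fused to a cDNA oligonucleotide and held on magnetic beads by their N-terminus. Digests were 0.01 ml, 1:10 enzyme:substrate, in 50 mM HEPES pH 7.5 with CaCl2 and NaCl, for 7.5, 15 or 30 min.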

This is one part of the list. No count for the full screen is at hand.

Chain of furin, P09958 (P09958 whole entry, the tested form may be a part): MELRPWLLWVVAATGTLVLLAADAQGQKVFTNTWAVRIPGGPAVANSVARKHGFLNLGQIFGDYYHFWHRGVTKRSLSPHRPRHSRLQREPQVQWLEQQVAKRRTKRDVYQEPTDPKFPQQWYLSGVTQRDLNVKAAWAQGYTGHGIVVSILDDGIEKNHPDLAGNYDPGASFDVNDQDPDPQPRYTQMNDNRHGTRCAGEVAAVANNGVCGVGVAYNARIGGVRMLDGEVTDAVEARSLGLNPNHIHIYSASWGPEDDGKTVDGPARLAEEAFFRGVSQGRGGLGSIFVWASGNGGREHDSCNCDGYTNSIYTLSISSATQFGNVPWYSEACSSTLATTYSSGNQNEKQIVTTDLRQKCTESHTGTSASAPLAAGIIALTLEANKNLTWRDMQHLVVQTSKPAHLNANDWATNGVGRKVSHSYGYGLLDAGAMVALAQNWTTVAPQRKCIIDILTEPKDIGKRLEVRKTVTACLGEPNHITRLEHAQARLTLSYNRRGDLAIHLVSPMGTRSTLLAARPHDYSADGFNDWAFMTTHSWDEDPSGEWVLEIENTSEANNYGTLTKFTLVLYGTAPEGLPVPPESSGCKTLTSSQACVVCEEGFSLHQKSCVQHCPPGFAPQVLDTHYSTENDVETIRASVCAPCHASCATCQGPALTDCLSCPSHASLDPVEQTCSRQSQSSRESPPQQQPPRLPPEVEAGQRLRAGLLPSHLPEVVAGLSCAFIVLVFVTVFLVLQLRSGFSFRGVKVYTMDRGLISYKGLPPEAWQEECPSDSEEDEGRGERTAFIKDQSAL

Regarding CAQCCDLDPQAGNASASA [HC1491], the “furin cleavage Z-score” value is 0.144 (inactive) (7.5 min), 0.912 (inactive) (15 min) and -0.252 (inactive) (30 min).

With CAMEECSQCLAGNASASA [HC1760], the “furin cleavage Z-score” value (7.5 min) was -0.273 (inactive), the “furin cleavage Z-score” value (15 min) was -0.494 (inactive) and the “furin cleavage Z-score” value (30 min) is 0.638 (inactive).

For the sequence CAEVVFSTWVAGNASASA [HC126], the “furin cleavage Z-score” value was 1.73 (7.5 min), -1.1 (inactive) (15 min) and -0.791 (inactive) (30 min).

Regarding CATSSEPAPSAGNASASA [HC1344], the “furin cleavage Z-score” value reads like this: (7.5 min) -0.191 (inactive); (15 min) -1.38 (inactive); (30 min) -0.0397 (inactive).

CAGLRRRKRDAGNASASA [FS-930]: the “furin cleavage Z-score” value (7.5 min) was 12.2 (active), the “furin cleavage Z-score” value (15 min) was 10.2 (active) and the “furin cleavage Z-score” value (30 min) was 8.8 (active).

On to CATSSRNARNAGNASASA [FS-571], for which the “furin cleavage Z-score” value runs as follows: (7.5 min) 3.05; (15 min) 4.2 (active); (30 min) 5.2 (active).

Consider CATHRRQKRDAGNASASA [FS-1092], for which the “furin cleavage Z-score” value is 3.98 (active) (7.5 min), 2.56 (15 min) and 2.3 (30 min).

In the case of CAISPRQKRDAGNASASA [FS-542], the “furin cleavage Z-score” value is 12.4 (active) (7.5 min), 12.3 (active) (15 min) and 9.21 (active) (30 min).

For the sequence CATDSRTNRDAGNASASA [FS-1422], the “furin cleavage Z-score” value was -1.07 (inactive) (7.5 min), -0.239 (inactive) (15 min) and 1.78 (30 min).

Turning to CATTPCSGDWAGNASASA [HC1911], the “furin cleavage Z-score” value runs as follows: (7.5 min) 1.59; (15 min) -1.02 (inactive); (30 min) 0.621 (inactive).

Take CAEVGTSTWVAGNASASA [HC2196]: the “furin cleavage Z-score” value by setting is: (7.5 min) 0.089 (inactive); (15 min) 1.37; (30 min) 0.992 (inactive).

With CAEVVTSTWSAGNASASA [HC2257], the “furin cleavage Z-score” value is, setting by setting: (7.5 min) 0.148 (inactive); (15 min) -0.0297 (inactive); (30 min) 0.967 (inactive).

Take CASTPCSEHLAGNASASA [HC2532]: the “furin cleavage Z-score” value reads like this: (7.5 min) 1.63; (15 min) 0.136 (inactive); (30 min) -0.509 (inactive).

Consider CAVEFLVQAWAGNASASA [HC1471], for which the “furin cleavage Z-score” value was -1.03 (inactive) (7.5 min), -0.538 (inactive) (15 min) and 0.302 (inactive) (30 min).

Turning to CALEDNVTPIAGNASASA [HC1434], the “furin cleavage Z-score” value (7.5 min) was -0.871 (inactive), the “furin cleavage Z-score” value (15 min) was -0.336 (inactive) and the “furin cleavage Z-score” value (30 min) is -2.15 (inactive).

As for CAADLEVVTSAGNASASA [HC986], the “furin cleavage Z-score” value is 0.0893 (inactive) (7.5 min), -0.606 (inactive) (15 min) and -0.099 (inactive) (30 min).

As for CATSSRRKRDAGNASASA [FS-630], the “furin cleavage Z-score” value by setting is: (7.5 min) 11 (active); (15 min) 10.2 (active); (30 min) 7.47 (active).

Consider CAYDSMKKRDAGNASASA [FS-389], for which the “furin cleavage Z-score” value is, setting by setting: (7.5 min) 0.389 (inactive); (15 min) 0.234 (inactive); (30 min) 0.576 (inactive).

Regarding CARPSRVARDAGNASASA [FS-1565], the “furin cleavage Z-score” value (7.5 min) is 13.5 (active), the “furin cleavage Z-score” value (15 min) is 13.3 (active) and the “furin cleavage Z-score” value (30 min) was 9.92 (active).

In the case of CAIITRWKRDAGNASASA [FS-1013], the “furin cleavage Z-score” value was 11.5 (active) (7.5 min), 11.3 (active) (15 min) and 8.16 (active) (30 min).

In the case of CATSNSLKRDAGNASASA [FS-885], the “furin cleavage Z-score” value (7.5 min) was -0.606 (inactive), the “furin cleavage Z-score” value (15 min) is 0.0826 (inactive) and the “furin cleavage Z-score” value (30 min) is -0.0438 (inactive).

Turning to CARPSRQIHKAGNASASA [FS-2286], the “furin cleavage Z-score” value by setting is: (7.5 min) 1.18; (15 min) -0.223 (inactive); (30 min) 1.59.

Consider CARPSRPWRDAGNASASA [FS-1479], for which the “furin cleavage Z-score” value (7.5 min) is -0.109 (inactive), the “furin cleavage Z-score” value (15 min) is 1.22 and the “furin cleavage Z-score” value (30 min) was 0.811 (inactive).

For the sequence CATSSRSARKAGNASASA [FS-1617], the “furin cleavage Z-score” value (7.5 min) is -0.831 (inactive), the “furin cleavage Z-score” value (15 min) is 2.68 and the “furin cleavage Z-score” value (30 min) was 0.36 (inactive).

For CAQYLAGLSTAGNASASA [HC1047], the “furin cleavage Z-score” value (7.5 min) was -0.145 (inactive), the “furin cleavage Z-score” value (15 min) was 1 and the “furin cleavage Z-score” value (30 min) turned out to be 1.23.

In the case of CARKKKAWIYAGNASASA [FS-2559], the “furin cleavage Z-score” value runs as follows: (7.5 min) 0.615 (inactive); (15 min) -1.67 (inactive); (30 min) -1.6 (inactive).

With CAVGCCSMSYAGNASASA [HC2016], the “furin cleavage Z-score” value is, setting by setting: (7.5 min) -0.196 (inactive); (15 min) -0.437 (inactive); (30 min) 1.21.

In the case of CAQSPRSFQKAGNASASA [TR4], the “furin cleavage Z-score” value reads like this: (7.5 min) -0.296 (inactive); (15 min) -2.07 (inactive); (30 min) -0.29 (inactive).

In the case of CALMGYIPLVAGNASASA [HC227], the “furin cleavage Z-score” value by setting is: (7.5 min) 0.341 (inactive); (15 min) 2.34; (30 min) -0.327 (inactive).

Regarding CAMEICSQHLAGNASASA [HC1704], the “furin cleavage Z-score” value is, setting by setting: (7.5 min) 0.947 (inactive); (15 min) 2.02; (30 min) 0.46 (inactive).

As for CARRHRRPRRAGNASASA [FS-1074], the “furin cleavage Z-score” value is, setting by setting: (7.5 min) 5.28 (active); (15 min) 6.77 (active); (30 min) 6.21 (active).

As for CARRHRTYRWAGNASASA [FS-864], the “furin cleavage Z-score” value was 7.43 (active) (7.5 min), 9.85 (active) (15 min) and 11.3 (active) (30 min).

Regarding CARAERRPRRAGNASASA [FS-1059], the “furin cleavage Z-score” value runs as follows: (7.5 min) 8.38 (active); (15 min) 9.79 (active); (30 min) 8.17 (active).

As to CARRHRKKKRAGNASASA [FS-918], the “furin cleavage Z-score” value reads like this: (7.5 min) 0.00638 (inactive); (15 min) 0.147 (inactive); (30 min) 0.539 (inactive).

With CARAERAARFAGNASASA [FS-185], the “furin cleavage Z-score” value is 0.624 (inactive) (7.5 min), 2.79 (15 min) and 2.55 (30 min).

For the sequence CAKEVKAAASAGNASASA [HC1405], the “furin cleavage Z-score” value is, setting by setting: (7.5 min) 0.037 (inactive); (15 min) -0.691 (inactive); (30 min) 0.852 (inactive).

As to CAKYLFNWAVAGNASASA [HC1632], the “furin cleavage Z-score” value is -0.0484 (inactive) (7.5 min), 0.619 (inactive) (15 min) and 0.965 (inactive) (30 min).

For the sequence CASSECTTPCAGNASASA [HC1143], the “furin cleavage Z-score” value is -0.401 (inactive) (7.5 min), 1.52 (15 min) and 0.461 (inactive) (30 min).

Consider CATVCCSMSYAGNASASA [HC1998], for which the “furin cleavage Z-score” value (7.5 min) was 0.937 (inactive), the “furin cleavage Z-score” value (15 min) is 0.131 (inactive) and the “furin cleavage Z-score” value (30 min) is 0.837 (inactive).

For the sequence CAGAGLAGAAAGNASASA [HC1076], the “furin cleavage Z-score” value is -0.496 (inactive) (7.5 min), -0.493 (inactive) (15 min) and -0.847 (inactive) (30 min).

As to CATIKRLKRSAGNASASA [FS-97], the “furin cleavage Z-score” value is, setting by setting: (7.5 min) 11.2 (active); (15 min) 11.4 (active); (30 min) 9.36 (active).

As for CAAVARLKRSAGNASASA [FS-218], the “furin cleavage Z-score” value is 12.9 (active) (7.5 min), 11 (active) (15 min) and 9 (active) (30 min).

CATIKRSVISAGNASASA [FS-2853]: the “furin cleavage Z-score” value is, setting by setting: (7.5 min) 0.545 (inactive); (15 min) 0.855 (inactive); (30 min) -1.24 (inactive).

On to CAHHSPLKRSAGNASASA [FS-30], for which the “furin cleavage Z-score” value is, setting by setting: (7.5 min) -0.21 (inactive); (15 min) 0.983 (inactive); (30 min) 1.29.
